High-throughput results as filed in PubChem BioAssay.
GLP-1R agonist: activates the human GLP-1 receptor | P43220 | HEK293 GLP-1R CRE-luciferase, luminescence, 4-6 h; cells express a hypersensitive GLP-1R form | Potency, µM (highest dose often 45.6 µM), most hits filed as activators | hit rate 0.007% among 380,000
Target sequence (P43220 whole entry, looked up): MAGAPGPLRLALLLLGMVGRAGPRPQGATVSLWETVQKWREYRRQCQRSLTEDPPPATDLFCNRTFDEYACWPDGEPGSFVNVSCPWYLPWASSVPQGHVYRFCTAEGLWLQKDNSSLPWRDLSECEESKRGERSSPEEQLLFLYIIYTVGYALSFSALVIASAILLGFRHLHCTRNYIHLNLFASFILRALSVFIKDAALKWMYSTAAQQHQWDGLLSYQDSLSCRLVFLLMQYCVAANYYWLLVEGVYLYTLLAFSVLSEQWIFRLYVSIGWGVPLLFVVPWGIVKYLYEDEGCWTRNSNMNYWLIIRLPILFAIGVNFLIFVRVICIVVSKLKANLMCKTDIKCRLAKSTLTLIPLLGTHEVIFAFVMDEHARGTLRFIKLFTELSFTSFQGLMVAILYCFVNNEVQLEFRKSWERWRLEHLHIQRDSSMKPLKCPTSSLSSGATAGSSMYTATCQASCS
ClpP mod: qHTS Assay for Activators of ClpP. ATP-dependent Clp protease proteolytic subunit (Bacillus subtilis (strain 168)), P80244. purified B. subtilis ClpP, FRET peptide cleavage, 20 min. Potency, µM (top dose mostly 57.5 µM). hit rate 1.9% among 340,000; active = well fitted falling curve with a large enough effect; inconclusive = small, poorly fitted or top-dose-only effect; inactive = no such curve, though single readings can be large or run the other way; note: the source files actives as falling curves though it sought activators and does not explain the sign; nearly all actives have a fitted effect of over 65% in size
Target sequence (P80244 whole entry, looked up): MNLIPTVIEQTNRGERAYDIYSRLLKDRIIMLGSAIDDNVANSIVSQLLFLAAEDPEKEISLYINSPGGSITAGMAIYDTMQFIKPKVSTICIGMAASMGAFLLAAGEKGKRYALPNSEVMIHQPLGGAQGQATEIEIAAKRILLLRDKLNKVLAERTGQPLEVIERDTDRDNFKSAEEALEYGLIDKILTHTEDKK
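Buffer: 100 mM Tris/HCl pH8, 100 mM KCl, 0.05% low protease BSA, 2.5% glycerol, 0.01% Tween-20. ClpP 10 microg/mL final; 20 min RT; delta FRET normalized to ADEP and DMSO controls.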
GLP1R inv ag: acts as inverse agonist at human GLP-1 receptor. P43220. HEK293 GLP-1R CRE-luciferase, luminescence, 24 h; GLP-1R form is constitutively active. Potency, µM (top dose mostly 38.3 µM), hits mostly inhibitors. hit rate 1.6% among 410,000. AID 624417; note: nearly all actives have a fitted effect of over 55% in size
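GLP-1R inverse agonism mode: basal reporter luminescence in engineered HEK293 cells measured after one day of compound exposure at 37 deg C, with a 12 min room-temperature detection step.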
GLP1R cytotox: cytotoxicity in counter-screen for GLP-1R inverse agonists; HEK293 cAMP-luciferase reporter cells, luminescence, 24 h; Potency, µM (titrated, usually from 38.3 µM), most hits filed as inhibitors; hit rate 0.13% among 410,000; AID 624418;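 note: loss of luciferase light is scored as toxicity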
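Compound-treated cells are incubated 24 hr at 37 deg C under 5% CO2 after a 12 hour attachment period, then luciferase detection reagent is added and luminescence is measured following 12 min at room temperature; lowered signal indicates toxicity.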
Hits are given with their value. Most compounds without a hit are left out; they make up all but 3.2% or so of the library. Unless noted, calls come from the whole dose curve; as a rule, active = well fitted curve in the direction sought with a large enough effect; inconclusive = small, poorly fitted or top-dose-only effect, or another doubt; inactive = no such curve, though single readings can be large; an effect the other way counts as inactive or inconclusive.

CN(C)C(=O)Oc1ccc(OCc2nc3ccccc3[nH]2)cc1 was read as GLP-1R agonist inactive, ClpP mod inactive, GLP1R inv ag 7.1µM and GLP1R cytotox inactive.
For CCC1(CCC(C)C)C(=O)NC(=O)NC1=O the results were GLP-1R agonist inactive.
`COC(=O)C1=C(c2cc3ccccc3s2)C[C@@H]2CC[C@H]1N2C(=O)NCc1ccc(C(F)(F)F)cc1` gave GLP-1R agonist inactive, ClpP mod inactive, GLP1R inv ag 4µM and GLP1R cytotox inactive.
For CN(C(=O)CNC(=O)OCc1ccccc1)c1ccc(Br)cc1C(=O)c1ccccc1Cl the results were GLP-1R agonist inactive, ClpP mod inactive, GLP1R inv ag 2.8µM and GLP1R cytotox inconclusive.
For CC(=O)c1ccc(NC2=NCCCS2)cc1 the results were GLP-1R agonist inactive, GLP1R inv ag inactive and GLP1R cytotox inactive.
For CN[C@H](C)Cc1ccccc1 the results were GLP-1R agonist inactive.
For CCC[C@@H](CN[C@@H](CNC)[C@H](C)CC)NCC1CCC(C(C)(C)C)CC1 (some centres undefined) the results were GLP-1R agonist inactive, ClpP mod inactive, GLP1R inv ag 10µM and GLP1R cytotox inconclusive.
For CC12CN3CC(C)(CN(C1)P3(=O)Oc1ccccc1)C2=O (centres undefined) the results were GLP-1R agonist inactive, ClpP mod inactive, GLP1R inv ag inactive and GLP1R cytotox inactive.
Screening CCn1cc(C(=O)NCc2ccc3c(c2)OCO3)c(=O)c2cc(F)c(N3CCN(C(=O)c4ccco4)CC3)cc21 returned GLP-1R agonist inactive, ClpP mod 25µM, GLP1R inv ag inactive and GLP1R cytotox inconclusive.
For O=C(CCOc1cccc(Br)c1)Nc1ccc(F)c(S(=O)(=O)N2CCOCC2)c1 the results were GLP-1R agonist inactive, ClpP mod inactive, GLP1R inv ag 10µM and GLP1R cytotox inconclusive.
For CCCCn1c(O)c(C=NC2CC3CCC2(C)C3(C)C)c(=O)[nH]c1=O (centres undefined) the results were GLP-1R agonist inactive, ClpP mod inactive, GLP1R inv ag 5.6µM and GLP1R cytotox inactive.
Screening CN(C)c1ccc(C(CNS(=O)(=O)c2ccc(F)c(F)c2)c2c[nH]c3ccccc23)cc1 (centres undefined) returned GLP-1R agonist inactive, ClpP mod inactive, GLP1R inv ag inconclusive and GLP1R cytotox inconclusive.
`COC(=O)C1=C(c2ccc(OC(F)(F)F)cc2)C[C@@H]2CC[C@H]1N2C(=O)NCC1CC1` gave GLP-1R agonist inactive, ClpP mod inactive, GLP1R inv ag 10µM and GLP1R cytotox inactive.
`CNC(C)CC1CCCCC1` (centres undefined) gave GLP-1R agonist inactive.
COc1ccc(-c2cc(C(F)(F)F)nc(S(=O)(=O)CCCC(=O)Nc3cccc(O)c3)n2)cc1OC was read as GLP-1R agonist inactive, ClpP mod inactive, GLP1R inv ag inconclusive and GLP1R cytotox inconclusive.
`c1ccc(C(c2ccccc2)N2CCN(c3ccc4ccccc4n3)CC2)cc1` gave GLP-1R agonist inactive, ClpP mod 18µM, GLP1R inv ag inconclusive and GLP1R cytotox inactive.
For O=C1NC[C@H](CCCCN2C[C@@H](Cc3ccccc3)N(CCC3CCCCC3)C(=O)C2=O)N(CCC2CCCCC2)C1=O the results were GLP-1R agonist inactive, ClpP mod inactive, GLP1R inv ag inactive and GLP1R cytotox inactive.
For O=C(/C=C/c1ccc(Br)cc1)c1ccc(NC2=NCCCS2)cc1 the results were GLP-1R agonist inactive, ClpP mod inactive, GLP1R inv ag 5µM and GLP1R cytotox inconclusive.
CCOc1ccc(NC(=O)CN(c2ccc(Cl)cc2C)S(=O)(=O)c2ccccc2)cc1 was read as ClpP mod inactive, GLP1R inv ag inconclusive and GLP1R cytotox inactive.
Screening CN1CC(C(=O)c2ccc(Cl)cc2)C(c2ccc(N(C)C)cc2)C1 (centres undefined) returned GLP-1R agonist inactive, ClpP mod inactive, GLP1R inv ag inconclusive and GLP1R cytotox inactive.
S=C(NCCc1ccccc1)N1Cc2cc(N3CCCCC3)ccc2-n2nncc2C1 was read as GLP-1R agonist inactive, ClpP mod 32µM, GLP1R inv ag inconclusive and GLP1R cytotox inactive.
Screening CCCCCCOc1ccc(CN2CCN(C)CC2)cc1 returned GLP-1R agonist inactive, ClpP mod inactive, GLP1R inv ag 3.2µM and GLP1R cytotox inactive.
Screening Cc1cc(OCc2ccc([N+](=O)[O-])cc2)c2c3c(c(=O)oc2c1)CCCC3 returned GLP-1R agonist inactive, ClpP mod inactive, GLP1R inv ag inactive and GLP1R cytotox inactive.
For O=C(CNC(=O)OCc1ccccc1)Nc1ccc(Br)cc1C(=O)c1ccccc1Cl the results were GLP-1R agonist inactive, ClpP mod inactive, GLP1R inv ag inconclusive and GLP1R cytotox inactive.
Screening O=C(Nc1cccc(F)c1)[C@@H](c1ccccc1)N1Cc2ccccc2C1=O returned GLP-1R agonist inactive, ClpP mod inactive, GLP1R inv ag inconclusive and GLP1R cytotox inactive.
Screening O=C(CCl)N(c1ccccc1)C1CCS(=O)(=O)C1 (centres undefined) returned GLP-1R agonist inactive, ClpP mod inactive, GLP1R inv ag inconclusive and GLP1R cytotox inconclusive.
COc1cccc(Cn2c(-c3cccs3)noc2=O)c1 was read as GLP-1R agonist inactive, ClpP mod inactive, GLP1R inv ag inactive and GLP1R cytotox inconclusive.
COc1ccc(C2CN(C)CC2C(=O)c2ccc(C)cc2)cc1Cl (centres undefined) was read as GLP-1R agonist inactive, GLP1R inv ag 10µM and GLP1R cytotox inactive.
`CN1CCN(Cc2ccc3ccccc3c2)CC1` gave GLP-1R agonist inactive, ClpP mod inactive, GLP1R inv ag inactive and GLP1R cytotox inactive.
`CCCCC[C@@H]1CCCCC[C@@H](O)C[C@H](O)[C@H](O)/C=C/C(=O)O1` gave GLP-1R agonist inactive, ClpP mod inactive, GLP1R inv ag inactive and GLP1R cytotox inactive.
Screening CC1(S(=O)(=O)O)CC(=O)c2ccccc2C1=O (centres undefined) returned GLP-1R agonist inactive, ClpP mod inactive, GLP1R inv ag inactive and GLP1R cytotox inactive.
CC(C)c1ccc(/C=N/NC(=O)c2nnn(-c3nonc3N)c2CSC2=NCCS2)cc1 was read as GLP-1R agonist inactive, ClpP mod inactive, GLP1R inv ag inconclusive and GLP1R cytotox inconclusive.
COc1cccc(NC(=O)CN(C)C(=O)c2ccccc2OCC(=O)Nc2cccc(C(F)(F)F)c2)c1 was read as GLP-1R agonist inactive, ClpP mod inactive, GLP1R inv ag inconclusive and GLP1R cytotox inconclusive.
Screening COC(=O)C1=C(c2cc3ccccc3o2)C[C@@H]2CC[C@H]1N2C(=O)NCc1ccc(F)cc1 returned GLP-1R agonist inactive, ClpP mod inactive, GLP1R inv ag 11µM and GLP1R cytotox inactive.
For COc1ccc(-c2noc(=O)n2Cc2cc(C)ccc2C)cc1 the results were GLP-1R agonist inactive, ClpP mod inactive, GLP1R inv ag 11µM and GLP1R cytotox inactive.
Screening c1ccc2nc(N3CCNCC3)ccc2c1 returned GLP-1R agonist inconclusive, ClpP mod inactive, GLP1R inv ag inconclusive and GLP1R cytotox inactive.
O=C(Nc1cccc(Cl)c1)OCC#CCN1CCCC1 was read as GLP-1R agonist inactive, ClpP mod inactive, GLP1R inv ag inactive and GLP1R cytotox inactive.
For COC(=O)C1=C(c2cc3ccccc3s2)C[C@@H]2CC[C@H]1N2C(=O)NCC1CC1 the results were GLP-1R agonist inactive, ClpP mod inactive, GLP1R inv ag inconclusive and GLP1R cytotox inactive.
